{
  "source": "PubChem BioAssay (NCATS)",
  "note": "Inconclusive results are not listed. Active and inactive are the calls of the source. Calls come from the whole dose curve; as a rule, active = well fitted cell-killing curve with a large enough effect; inconclusive = small, poorly fitted or top-dose-only effect; inactive = flat fitted curve, though single readings scatter.",
  "data": [
    {"experiment": "Cell Viability - Renal Proximal Tubule (AID 545);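 note: 0% = DMSO only and -100% = 100 µM tamoxifen; nearly all actives have a fitted effect of over 40% in size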", "conditions": "renal proximal tubule cells viability, primary cells of rat origin; series mostly up to 91.7 µM; activity change, negative = cytotoxicity: at the top concentration", "source_text": "NIH Chemical Genomics Center [NCGC]\nNIH Molecular Libraries Screening Centers Network [MLSCN]\nNational Institutes of Environmental Health Sciences [NIEHS]\nNational Toxicology Program [NTP]\nWe have developed a 1536-well cell-based assay for quantitative high throughput screening (qHTS) against a number of cell lines to determine in vitro cytotoxicity of small molecules. This particular assay uses the renal proximal tubule cells which are derived from normal kidney cells freshly isolated from rat.\nNCGC Assay Protocol Summary:\nThe CellTiter-Glo luminescent cell viability assay (Promega) is a homogeneous method to measure the number of viable cells in culture. The end point readout of this assay is based on quantitation of intracellular ATP, an indicator of metabolic activity, using the luciferase reaction. Luciferase catalyzes the oxidation of beetle Luciferin to oxyluciferin and light in the presence of ATP. The luminescent signal is proportional to amount of ATP present.\nUsing the CellTiter-Glo luminescent cell viability assay, the amount of cellular ATP was measured in the renal proximal tubule cells with complete culture medium following compound treatment for 40 hours. The assay was performed in opaque white Kalypsys 1536-well plates. In the screen, tamoxifen and doxorubicin were used as positive controls. Library compounds were measured for their ability to cause acute toxicity in the cell line, as reflected by a decrease in intracellular ATP levels, in a concentration-dependent manner. […] AC50 values were determined from concentration-response data modeled with the standard Hill equation.\nqHTS protocol for CellTiter Glo renal proximal tubule cell assay\n[Step] [Parameter] [Value] [Description]\n1. Reagent; 5 uL; 1000 renal proximal tubule cells/well\n2. Time; 5 hr; 37 °C incubation\n4. Controls; 23 nL; Tamoxifen 0.34 uM to 100 uM & Doxorubicin 0.02 nM to 100 uM\n5. Time; 40 hr; 37 °C incubation\n6. Reagent; 5 uL; CellTiter Glo reagent\n7. Time; 20 min; Room Temperature\n8. Detection; Luminescence; Viewlux plate reader\nKeywords: cell viability, cytotoxicity, renal proximal tubule cells, luminescence, NTPHTS, NTPHTS_NCGC, NIEHS, EPA, DSSTox, MLSMR, MLSCN, NIH Roadmap, qHTS, NCGC", "values": [
      {"compound": "Cc1cc(C2(c3cc(C)c(O)cc3C)OS(=O)(=O)c3ccccc32)c(C)cc1O", "activity change, negative = cytotoxicity": "-8.52% (inactive)"},
      {"compound": "Cc1cccc(Br)c1", "activity change, negative = cytotoxicity": "2.19% (inactive)"},
      {"compound": "C=C(C)C1CC=C(C)C(OC(C)=O)C1", "note": "(stereo not given)", "activity change, negative = cytotoxicity": "2.35% (inactive)"},
      {"compound": "Nc1cccc(S(=O)(=O)O)c1", "activity change, negative = cytotoxicity": "-9.35% (inactive)"},
      {"compound": "CCNc1ccccc1", "activity change, negative = cytotoxicity": "-7.84% (inactive)"},
      {"compound": "C1CCC2OC2C1", "note": "(stereo not given)", "activity change, negative = cytotoxicity": "-5.65% (inactive)"},
      {"compound": "Cc1ccccc1C(=O)O", "activity change, negative = cytotoxicity": "1.96% (inactive)"},
      {"compound": "O=C1CCC(=O)O1", "activity change, negative = cytotoxicity": "-6.67% (inactive)"},
      {"compound": "CCCCCCC(=O)O", "activity change, negative = cytotoxicity": "0.00482% (inactive)"},
      {"compound": "CC(=C/C=C/C(C)=C/C=C/C=C(C)/C=C/C=C(C)/C=C/C(=O)O)/C=C/C(=O)O", "activity change, negative = cytotoxicity": "-2.14% (inactive)"},
      {"compound": "Cc1ccc(Cl)cc1", "activity change, negative = cytotoxicity": "0.366% (inactive)"},
      {"compound": "ClC/C=C/CCl", "activity change, negative = cytotoxicity": "0.0383% (inactive)"},
      {"compound": "O=Cc1ccc(Cl)cc1", "activity change, negative = cytotoxicity": "-7.31% (inactive)"},
      {"compound": "Oc1c(Cl)ccc(Cl)c1Cl", "activity change, negative = cytotoxicity": "1.7% (inactive)"},
      {"compound": "FB(F)F", "activity change, negative = cytotoxicity": "-0.617% (inactive)"},
      {"compound": "Cc1ccccc1Br", "activity change, negative = cytotoxicity": "-5.42% (inactive)"},
      {"compound": "O=C(O[C@@H](C(=O)O)[C@@H](OC(=O)c1ccccc1)C(=O)O)c1ccccc1", "activity change, negative = cytotoxicity": "-7.46% (inactive)"},
      {"compound": "Nc1c(Cl)cc(Cl)cc1Cl", "activity change, negative = cytotoxicity": "-9.45% (inactive)"},
      {"compound": "CCOC(=O)OCC", "activity change, negative = cytotoxicity": "-9.98% (inactive)"},
      {"compound": "CCCCC(=O)N(C)C", "activity change, negative = cytotoxicity": "4.55% (inactive)"},
      {"compound": "Cc1nc2ccc(Cl)cc2[nH]1", "activity change, negative = cytotoxicity": "-0.807% (inactive)"},
      {"compound": "COC(=O)CC#N", "activity change, negative = cytotoxicity": "-16.5% (inactive)"},
      {"compound": "NCCCCCCN", "activity change, negative = cytotoxicity": "-6.13% (inactive)"},
      {"compound": "CCOc1cccc(N)c1", "activity change, negative = cytotoxicity": "2.77% (inactive)"},
      {"compound": "Cc1ccc(C)c(O)c1", "activity change, negative = cytotoxicity": "-8.95% (inactive)"},
      {"compound": "CC(=O)c1ccccc1[N+](=O)[O-]", "activity change, negative = cytotoxicity": "-7.18% (inactive)"},
      {"compound": "C=CCn1c(=O)n(CC=C)c(=O)n(CC=C)c1=O", "activity change, negative = cytotoxicity": "-9.26% (inactive)"},
      {"compound": "CN(C)CCCCl", "activity change, negative = cytotoxicity": "-11.3% (inactive)"},
      {"compound": "C=CC(=O)NC(C)C", "activity change, negative = cytotoxicity": "-2.23% (inactive)"},
      {"compound": "CCC=O", "activity change, negative = cytotoxicity": "-6.33% (inactive)"},
      {"compound": "CCCC(Cl)CCCC(Cl)CCC(Cl)CCC(Cl)CCC(Cl)CCCC(Cl)CCC", "note": "(stereo not given)", "activity change, negative = cytotoxicity": "-7.23% (inactive)"},
      {"compound": "CC(C)(O)CCC(C)(C)O", "activity change, negative = cytotoxicity": "-3.9% (inactive)"},
      {"compound": "CN(C)CCCNCCCN", "activity change, negative = cytotoxicity": "-5.67% (inactive)"},
      {"compound": "CNc1ccccc1", "activity change, negative = cytotoxicity": "0.589% (inactive)"},
      {"compound": "C=C(C)C(=O)OC", "activity change, negative = cytotoxicity": "-5.29% (inactive)"},
      {"compound": "BrC(Br)C(Br)Br", "activity change, negative = cytotoxicity": "0.541% (inactive)"},
      {"compound": "O=[N+]([O-])c1ccc(CCO)cc1", "activity change, negative = cytotoxicity": "-6.91% (inactive)"},
      {"compound": "O=C(O)c1ccccc1[N+](=O)[O-]", "activity change, negative = cytotoxicity": "-1.31% (inactive)"},
      {"compound": "CC(=O)OCc1ccco1", "activity change, negative = cytotoxicity": "-5.43% (inactive)"},
      {"compound": "O=CNc1ccccc1", "activity change, negative = cytotoxicity": "-1.35% (inactive)"}
    ]}
  ]
}
